High-throughput results as filed in PubChem.
RXFP1 antagonist = antagonists of human relaxin receptor RXFP1; 350,000 tested, 0.59% active; HEK293-RXFP1, relaxin-stimulated cAMP HTRF, 30 min; stronger effect = lower value; AID 1259400; activity change, negative = inhibition, % at 57.5 µM; Q9HBX9;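 active = activity change of -60% or lower, but not beyond a set lower limit; inconclusive = change between -60% and -40%, or beyond the set limit; inactive = change above -40%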; note: % is set by controls: 0 for no effect and ±100 for the full control effect
Target sequence (Q9HBX9 whole entry, looked up): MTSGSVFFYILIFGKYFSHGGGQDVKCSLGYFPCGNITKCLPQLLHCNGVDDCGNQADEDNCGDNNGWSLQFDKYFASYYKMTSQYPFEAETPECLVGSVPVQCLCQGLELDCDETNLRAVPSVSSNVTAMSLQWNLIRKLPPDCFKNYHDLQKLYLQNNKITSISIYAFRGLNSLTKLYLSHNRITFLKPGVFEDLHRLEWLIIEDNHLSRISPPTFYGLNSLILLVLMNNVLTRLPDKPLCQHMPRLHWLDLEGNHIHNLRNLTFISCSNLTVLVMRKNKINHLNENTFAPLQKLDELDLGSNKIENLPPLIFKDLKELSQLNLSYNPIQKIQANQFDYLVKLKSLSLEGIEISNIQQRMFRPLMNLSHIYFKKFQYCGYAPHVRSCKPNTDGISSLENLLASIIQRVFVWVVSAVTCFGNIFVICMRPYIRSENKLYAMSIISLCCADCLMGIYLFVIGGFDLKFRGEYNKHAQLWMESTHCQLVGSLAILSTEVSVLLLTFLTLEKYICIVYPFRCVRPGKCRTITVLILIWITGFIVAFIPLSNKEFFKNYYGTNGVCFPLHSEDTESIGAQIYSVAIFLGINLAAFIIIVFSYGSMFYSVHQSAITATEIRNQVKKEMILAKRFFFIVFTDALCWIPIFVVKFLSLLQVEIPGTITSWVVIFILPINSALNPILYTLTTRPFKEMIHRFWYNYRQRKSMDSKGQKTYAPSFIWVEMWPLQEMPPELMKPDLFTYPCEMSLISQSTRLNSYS
gsp antagonist = gsp mutant antagonism | gsp-mutant cells, cAMP HTRF, 30 min | Potency, µM (highest dose often 76.9 µM), for the others: at the top dose activity change, negative = inhibition, usual class: inhibitors | 340,000 tested, 0.4% active | AID 624288; calls by dose curve; cell line not stated here;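 note: intracellular cAMP measured with PDE inhibitor Ro 20-1724 present during compound exposure; potency is the fitted concentration of half-maximal effect; % is set by controls: 0 for no effect and ±100 for the full control effect; nearly all actives have a fitted effect of over 65% in size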
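Cells in G418 medium, seeded 16-24 h, 37C; buffer exchange to DPBS + 1 mM CaCl2, 0.5 mM MgCl2, 0.05% BSA; cpds in DMSO + […] (300 uM stock), 30 min 37C; HTRF cAMP detection.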
gsp agonist = gsp mutant agonism; gsp mutant cells, cAMP HTRF, 30 min; Potency, µM (top dose mostly 76.9 µM), for inactives: top-dose activation (cAMP increase), usual class: activators; 340,000 tested, 0.13% active; active = well fitted activation curve with a large enough effect; inconclusive = small, poorly fitted or top-dose-only effect, or another doubt; inactive = no such curve, though single readings can be large or run the other way; cell line not stated here;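 note: phosphodiesterase inhibitor Ro 20-1724 added with compounds to block cAMP breakdown; potency is the fitted concentration of half-maximal effect; nearly all actives have a fitted effect of over 60% in size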
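Cells in DMEM/10% FBS with G418 were pretreated with compounds in DMSO plus […] (300 uM stock) for 30 min at 37C. cAMP was measured by HTRF (cAMP-d2 plus anti-cAMP antibody-K) after 30 min at room temperature.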
Akt phos inh = inhibitors of Akt phosphorylation | Neuro2A IGF-stimulated pAkt S473 HTRF, 20 min; stronger effect = lower value | activity change, % for hits at 50 µM | 360,000 tested, 0.32% active; in the data active = activity change below about -80%; inconclusive = mostly about -51% to -80%; note: % is set by controls: 0 for no effect and ±100 for the full control effect
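Neuro2A cells in DMEM with 0.5% FBS, overnight at 37 deg C, given compound at single 50 µM final, then IGF (6 nM final) for 20 min at 37 deg C. Lysed; phospho-Akt Ser473 by HTRF after 24 h, 665/615 ratio.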
RXFP1 ag = agonists of human relaxin receptor RXFP1. Q9HBX9. HEK293T-RXFP1 cAMP TR-FRET, 30 min; response scale: percent of porcine relaxin response, buffer zero. Potency, µM (doses to about 57.5 µM), without a hit: at the top dose activation, most hits filed as activators. 370,000 tested, 0.3% active; active = well fitted activation curve with a large enough effect; inconclusive = small, poorly fitted or top-dose-only effect; note: potency is the fitted concentration of half-maximal effect; % is set by controls: 0 for no effect and ±100 for the full control effect; nearly all actives have a fitted effect of over 60% in size
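Agonist response is measured as cAMP accumulation in an RXFP1-transfected HEK293T line under PDE4 inhibition. Values are scaled between buffer-only and 29 nM porcine relaxin, and EC50s come from standard Hill equation fits.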
* = called active by the depositor; i = inactive; ? = inconclusive; . = no result given; [ ] = dose if it differs, or a comment. Most compounds without a hit are left out; they make up all but 1.2% or so of the library.

SMILES | RXFP1 antagonist | gsp antagonist | gsp agonist | Akt phos inh | RXFP1 ag
CCCCc1nc2cc(C(=O)NCc3cn(C)nc3C)ccc2o1 | 8.0 | 35.5µM* | 6.5% | i | 2.7%
Cn1c(=O)c2nc(SCC(=O)Nc3cc(Cl)cc(Cl)c3)n(C)c2n(C)c1=O | -5.7 | . | . | . | -0.4%
Cc1ncc(S(=O)(=O)c2ccc(Cl)cc2)c(-c2ccccc2)n1 | -14.5 | -4.8% | 0.0% | i | -0.1%
Cc1c(C)c2c(c(C)c1O)CCC(C)(COc1ccc(CC3SC(=O)NC3=O)cc1)O2 (configuration not stated) | -74.8* | . | . | . | .
c1ccc(-c2nn3c(C4CCCCC4)nnc3s2)cc1 | -2.3 | 10.2% | 12.8% | -114.4%* | -0.2%
Cc1ccc(CNC(=O)CCCCCn2c(=O)c3sccc3n(CC(=O)Nc3ccc(C)c(F)c3)c2=O)cc1 | -3.5 | . | . | . | 31.6µM*
CC(=O)Nc1ccc(NC(=O)CSc2ccc3nnc(-c4cccnc4)n3n2)cc1 | 0.8 | 11.8% | ? | i | 8.91µM*
OCCNCCOc1ccccc1F | -22.4 | -1.7% | 2.9% | -107.3%* | 1.1%
CCOc1cc(CN2CCN(S(=O)(=O)c3ccc(C)cc3)CC2)ccc1OC | -9.8 | . | . | . | -0.1%
CCC(C)n1nccc1NC(=O)C(C)OC(=O)c1cc2ccccc2[nH]1 (configuration not stated) | -14.1 | -13.2% | -5.1% | i | 0.4%
C=CCn1c(SCC(=O)NCCCC)nc2scc(-c3ccco3)c2c1=O | -20.1 | -36.5% | 12.8% | i | 1.9%
CCCCNC(=O)OCCNC(=O)NC | 1.5 | 0.3% | -12.3% | -83.2%* | 2.6%
COc1ccc(CNC(=O)c2cc(-c3cccs3)nc3ccccc23)c(OC)c1 | -8.4 | . | . | . | 8.3%
Cc1c(C(=O)OCC(=O)c2c(N)n(CC(C)C)c(=O)n(C)c2=O)oc2ccccc12 | -5.6 | -13.4% | ? | i | -1.7%
CCCCOc1ccccc1Cn1c(=O)sc2ccccc21 | -68.0* | . | . | . | 0.4%
CCC(NC(=O)Nc1nnc(C(F)(F)F)s1)(C(F)(F)F)C(F)(F)F | -2.1 | 4.47µM* | -0.5% | i | 0.9%
Cc1ccc(NC(=O)c2nc(S(=O)(=O)Cc3ccccc3)ncc2Cl)cc1 | -84.7* | -12.1% | -0.5%[15.4 µM] | i | 1.4%
CCCNC(=O)c1cnn2c(C)c(Cc3c(C)cc(C)cc3C)c(C)nc12 | ? | . | . | . | 0.1%
CC(=O)C1CCC2C3CC=C4CC(SC(=N)N)CCC4(C)C3CCC12C (configuration not stated) | -104.7* | -8.1% | 1.0% | i | .
CCn1cc([N+](=O)[O-])c(C(=O)Nc2cc(C)on2)n1 | -3.5 | 5.3% | -2.1% | -112.8%* | -0.1%
Cn1cnc2c(=O)oc3ccc(S(=O)(=O)Nc4ccc(F)cc4)cc3c21 | -11.7 | . | . | . | 6.7%
CCc1cc(=O)oc2cc(OC(C)=O)cc(OC(C)=O)c12 | 17.8 | -1.1% | 10µM* | i | 26.5%
O=C(Cc1ccc(F)cc1)Nc1cccc(-c2nc3cccnc3s2)c1 | 7.5 | . | . | . | -4.9%
CC1CCc2c(sc(NC(=O)c3cccs3)c2C(=O)O)C1 (configuration not stated) | -4.4 | -28.3% | 2.1% | i | -2.0%
COc1ccc(CNC(=O)CCc2c(C)nc3nc(CNC(=O)OC(C)(C)C)nn3c2C)cc1 | 3.6 | . | . | . | -1.6%
SMILES | RXFP1 antagonist | gsp antagonist | gsp agonist | Akt phos inh | RXFP1 ag
CC(=O)c1c(C)[nH]c(C(=O)OCC(=O)Nc2cccc(S(=O)(=O)N3CCCC3)c2)c1C | -1.9 | 31.6µM* | -71.1% | i | 0.7%
CCCOc1cccc(C(=O)N2CCCCC2CCN2CCCCC2)c1 (configuration not stated) | -2.8 | . | . | . | 4.5%
CCOc1c(Cl)cc(CNc2ccc(S(N)(=O)=O)cc2)cc1OC | 15.1 | 9.1% | 16.0% | i | 1.6%
Cc1cc(NC(=O)C(C)(C)C)cc(-c2nc3ncccc3o2)c1O | -8.8 | . | . | . | 13.6%
CCOc1ccc(CCNC(=O)c2cc3c(=O)oc4ccc(C)cc4c3s2)cc1OCC | . | . | . | . | 0.7%
O=C(NCCCCc1ccccc1)c1nn(-c2ccccc2F)nc1CO | -66.1* | . | . | . | -4.6%
COc1ccccc1NC(=O)CSc1nnc(Cc2cccn2C)n1CCc1ccccc1 | 20.3 | 3.2% | -2.0% | -83.0%* | 3.4%
O=c1c2[nH]c3ccccc3c2ncn1Cc1ccncc1 | -3.3 | 14.9% | 19.7% | -94.4%* | 0.4%
CCOc1ccc(NC(=O)CSc2oc(-c3ccc(F)cc3)nc2S(=O)(=O)c2ccc(C)cc2)cc1 | 5.4 | . | . | . | 1.3%
CC(=O)c1ccc(N2CCN(c3ccc(C(N)=O)cc3[N+](=O)[O-])CC2)cc1 | 6.2 | 31.6µM* | 3.9% | i | -0.4%
CCC(C)Sc1cc(-c2nc3cc(C)ccn3c2NC2CCCCC2)ccc1OC (configuration not stated) | . | 31.6µM* | ? | i | .
Clc1cccc(-n2cc(-c3ccccc3)c3c(N4CCCCC4)ncnc32)c1 | -2.8 | . | . | . | 1.4%
COc1ccc(OCC(=O)NCc2ccc3c(c2)CCN3C(=O)c2cccc(C)c2)cc1 | -4.6 | . | . | . | 0.6%
CSCC[C@@H](C(=O)NCCCCCCCCCCC(=O)N1CCN(C(=O)OC(C)(C)C)CC1)n1cc(CCO)nn1 | . | 31.6µM* | -22.9% | i | 0.6%
CCOC(=O)c1ccc(NC(=O)CCn2c(=O)c3cccn3c3cccnc32)cc1 | -4.9 | . | . | . | 16.4%
COc1cc(C(=O)OC(COCCC(C)C)CN2CCOCC2)cc(OC)c1OC (configuration not stated) | -9.0 | . | . | . | .
O=C(NC1CCCCC1)c1sc(=S)n2c1[nH]c(=O)c1ccccc12 | -2.5 | 44.7µM* | -37.0% | i | 0.4%
ON=C(c1ccccc1)c1ccc2c3c(cccc13)CC2 | -105.6* | . | 3.6% | i | .
Cc1ccc(C(Sc2ccccc2)C(Cn2cncn2)C(=O)c2ccccc2)cc1 (configuration not stated) | -26.1 | -8.0% | -9.3% | -103.8%* | -2.1%
Cc1ccc(OCCCC(=O)Nc2nncs2)cc1 | -11.9 | -1.3% | -16.5% | i | 1.1%
CCOc1ccc(C(=O)c2cn(CC(=O)Nc3ccc(OC)cc3)c3cc4c(cc3c2=O)OCO4)cc1 | . | . | . | . | 25.1µM*
COc1cc(S(N)(=O)=O)cc(C(=O)O)c1OC | -7.2 | . | . | . | .
Cc1ccc(CCNC(=O)CCN2N=C(c3ccc(C)cc3)CCC2=O)cc1 | -26.1 | . | . | . | -1.5%
O=C(CC(c1ccccc1)c1cc(Br)ccc1O)NCC1(c2ccccc2)CCCC1 (configuration not stated) | ? | . | . | . | 5.9%
Cc1ccc2ncc(C(=O)NC(C)c3ccccc3)c(=O)n2c1 (configuration not stated) | -13.8 | . | . | . | 9.6%
C/C(=N\NC(=O)c1ccccc1[N+](=O)[O-])c1ccc(Br)s1 | -65.9* | 2.1% | -5.8%[15.4 µM] | i | 0.8%
c1coc(-c2ccc3ncnc(NCc4cccs4)c3c2)c1 | . | . | . | . | -0.1%
